Among all 5,500 compounds or so, about 2,000 (36%) were called active. About 18% were inconclusive and are not listed. Rule as the data show it: active = normalized growth mostly below about 0.91 (no sharp cut-off); inconclusive = no clear call, values can overlap the other calls; inactive = mostly above about 0.92. Some of the results follow.
Assay: chemical genetic growth profiling, strain panel (AID 1159580);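 also: tested at 20 µM; growth read once vehicle control cultures reached saturation at 30 °C; 1 = growth at the plate median or of vehicle wells; lower values mean less growth of the strain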
Conditions: growth OD

Measured: normalized growth

COc1ccc(C(CN(C)C)C2(O)CCCCC2)cc1 (stereo unspecified)
inactive: S. cerevisiae deletion strains, locus YKL009W, strain mrt4, active compounds read low 0.978 | S. cerevisiae deletion strains, locus YKL068W, active compounds read low 0.996 | S. cerevisiae deletion strains, locus YKL085W, strain MDH1 (second series), active compounds read low 0.994 | S. cerevisiae deletion strains, locus YKL085W, strain MDH1, active compounds read low 0.994 | S. cerevisiae deletion strains, locus YKL160W, strain elf1, active compounds read low 0.97 | S. cerevisiae deletion strains, locus YKL190W, strain CNB1, active compounds read low 1 | S. cerevisiae deletion strains, locus YKR001C, strain vps1, active compounds read low 0.977 | S. cerevisiae deletion strains, locus YKR026C, strain gcn3, active compounds read low 0.994 | S. cerevisiae deletion strains, locus YKR091W, strain srl3, active compounds read low 0.969 | S. cerevisiae deletion strains, locus YLL001W, strain dnm1, active compounds read low 0.981 | S. cerevisiae deletion strains, locus YLL026W, active compounds read low 0.997 | S. cerevisiae deletion strains, locus YLL041C, strain sdh2, active compounds read low 0.979 | S. cerevisiae deletion strains, locus YLR027C, strain aat2, active compounds read low 0.989 | S. cerevisiae deletion strains, locus YLR039C, strain RIC1, active compounds read low 1.05 | S. cerevisiae deletion strains, locus YLR058C, strain SHM2, active compounds read low 1.01 | S. cerevisiae deletion strains, locus YLR102C, strain apc9, active compounds read low 0.989 | S. cerevisiae deletion strains, locus YLR113W, strain HOG1, active compounds read low 1.04 | S. cerevisiae deletion strains, locus YLR221C, strain rsa3, active compounds read low 1.01 | S. cerevisiae deletion strains, locus YLR258W, strain gsy2, active compounds read low 0.978 | S. cerevisiae deletion strains, locus YLR262C, strain YPT6 (second series), active compounds read low 0.966 | S. cerevisiae deletion strains, locus YLR262C, strain YPT6, active compounds read low 1.03 | S. cerevisiae deletion strains, locus YLR268W, strain sec22, active compounds read low 0.981 | S. cerevisiae deletion strains, locus YLR320W, strain mms22, active compounds read low 1.02 | S. cerevisiae deletion strains, locus YLR330W, strain CHS5, active compounds read low 1.01 | S. cerevisiae deletion strains, locus YLR342W, strain FKS1 (second series), active compounds read low 1.03 | S. cerevisiae deletion strains, locus YLR342W, strain FKS1, active compounds read low 0.976 | S. cerevisiae deletion strains, locus YLR357W, strain rsc2, active compounds read low 0.936 | S. cerevisiae deletion strains, locus YLR370C, strain arc18, active compounds read low 0.989 | S. cerevisiae deletion strains, locus YLR371W, strain rom2, active compounds read low 0.985 | S. cerevisiae deletion strains, locus YLR384C, strain iki3, active compounds read low 0.996 | S. cerevisiae deletion strains, locus YLR418C, strain cdc73, active compounds read low 0.96 | S. cerevisiae deletion strains, locus YML016C, strain PPZ1, active compounds read low 1.01 | S. cerevisiae deletion strains, locus YML032C, strain rad52, active compounds read low 0.991 | S. cerevisiae deletion strains, locus YML120C, strain ndi1, active compounds read low 1 | S. cerevisiae deletion strains, locus YML124C, strain tub3, active compounds read low 0.989 | S. cerevisiae deletion strains, locus YMR058W, strain fet3, active compounds read low 0.989 | S. cerevisiae deletion strains, locus YMR078C, strain ctf18, active compounds read low 0.993 | S. cerevisiae deletion strains, locus YMR125W, strain sto1, active compounds read low 0.919 | S. cerevisiae deletion strains, locus YMR129W, active compounds read low 0.993 | S. cerevisiae deletion strains, locus YMR205C, strain PFK2, active compounds read low 0.998 | S. cerevisiae deletion strains, locus YMR223W, strain ubp8, active compounds read low 0.99 | S. cerevisiae deletion strains, locus YMR231W, strain pep5, active compounds read low 0.978 | S. cerevisiae deletion strains, locus YMR263W, strain SAP30, active compounds read low 1.01 | S. cerevisiae deletion strains, locus YMR307W, strain GAS1, active compounds read low 1 | S. cerevisiae deletion strains, locus YNL067W, strain RPL9B, active compounds read low 0.991 | S. cerevisiae deletion strains, locus YNL071W, strain lat1, active compounds read low 1 | S. cerevisiae deletion strains, locus YNL128W, strain TEP1, active compounds read low 1.01 | S. cerevisiae deletion strains, locus YNL153C, strain GIM3, active compounds read low 1.01 | S. cerevisiae deletion strains, locus YNL183C, strain NPR1, active compounds read low 0.969 | S. cerevisiae deletion strains, locus YNL209W, strain ssb2, active compounds read low 0.981 | S. cerevisiae deletion strains, locus YNL233W, strain BNI4, active compounds read low 1.02 | S. cerevisiae deletion strains, locus YNL248C, strain rpa49, active compounds read low 0.925 | S. cerevisiae deletion strains, locus YNL250W, strain rad50, active compounds read low 0.993 | S. cerevisiae deletion strains, locus YNL271C, strain bni1, active compounds read low 0.987 | S. cerevisiae deletion strains, locus YNL298W, strain CLA4, active compounds read low 0.991 | S. cerevisiae deletion strains, locus YNL307C, strain MCK1, active compounds read low 0.981 | S. cerevisiae deletion strains, locus YNL322C, strain KRE1 (second series), active compounds read low 0.965 | S. cerevisiae deletion strains, locus YNL322C, strain KRE1, active compounds read low 1.01 | S. cerevisiae deletion strains, locus YNR049C, strain mso1, active compounds read low 0.982 | S. cerevisiae deletion strains, locus YNR052C, strain pop2, active compounds read low 0.998 | S. cerevisiae deletion strains, locus YOL006C, strain TOP1, active compounds read low 1.04 | S. cerevisiae deletion strains, locus YOL012C, strain htz1 0.805 | S. cerevisiae deletion strains, locus YOL147C, strain pex11, active compounds read low 0.984 | S. cerevisiae deletion strains, locus YOR001W, strain rrp6, active compounds read low 1.01 | S. cerevisiae deletion strains, locus YOR061W, strain CKA2, active compounds read low 1.01 | S. cerevisiae deletion strains, locus YOR069W, strain VPS5, active compounds read low 0.995 | S. cerevisiae deletion strains, locus YOR070C, strain gyp1, active compounds read low 0.986 | S. cerevisiae deletion strains, locus YOR080W, strain dia2, active compounds read low 0.973 | S. cerevisiae deletion strains, locus YOR083W, strain WHI5, active compounds read low 0.932 | S. cerevisiae deletion strains, locus YOR106W, strain vam3, active compounds read low 0.967 | S. cerevisiae deletion strains, locus YOR136W, strain idh2, active compounds read low 0.986 | S. cerevisiae deletion strains, locus YOR144C, strain elg1, active compounds read low 0.998 | S. cerevisiae deletion strains, locus YOR184W, strain ser1, active compounds read low 1 | S. cerevisiae deletion strains, locus YOR231W, strain MKK1, active compounds read low 1.01 | S. cerevisiae deletion strains, locus YOR265W, strain rbl2, active compounds read low 0.989 | S. cerevisiae deletion strains, locus YOR270C, strain vph1, active compounds read low 0.945 | S. cerevisiae deletion strains, locus YOR290C, strain snf2, active compounds read low 0.974 | S. cerevisiae deletion strains, locus YOR316C, strain cot1, active compounds read low 0.999 | S. cerevisiae deletion strains, locus YPL051W, strain arl3, active compounds read low 0.994 | S. cerevisiae deletion strains, locus YPL055C, strain LGE1, active compounds read low 1.03 | S. cerevisiae deletion strains, locus YPL078C, strain atp4, active compounds read low 0.969 | S. cerevisiae deletion strains, locus YPL106C, strain sse1, active compounds read low 0.977 | S. cerevisiae deletion strains, locus YPL240C, strain hsp82, active compounds read low 0.996 | S. cerevisiae deletion strains, locus YPL241C, strain CIN2, active compounds read low 1 | S. cerevisiae deletion strains, locus YPL256C, strain CLN2, active compounds read low 0.992 | S. cerevisiae deletion strains, locus YPR119W, strain clb2, active compounds read low 0.993 | S. cerevisiae deletion strains, locus YPR141C, strain kar3, active compounds read low 0.991 | S. cerevisiae deletion strains, locus YPR163C, strain tif3, active compounds read low 0.984 | S. cerevisiae deletion strains, locus YPR167C, strain met16, active compounds read low 0.989 | S. cerevisiae deletion strains, strain wtn01, active compounds read low 0.983 | S. cerevisiae strains, strain wild type, active compounds read low 1

Reference: PubChem BioAssay AID1159580 (chemical genetic matrix, 2015)
